Data: PubChem BioAssay (NCI)
About 83,000 compounds went through this panel and 20% of them were active in at least one assay; those are over-represented in the sample as a whole.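 Growth was measured after 48 h exposure to one concentration of compound in 96-well plates. Values under 10 count as active.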 The source made the active and inactive calls.

tested on: UO-31 renal; test: NCI-60 one-dose screen, 48 h (100 = growth as untreated, 0 = no growth, -100 = all killed); settings: 10 µM unless noted

SMILES	growth
CCN(C(C)=O)c1ccc([N+](=O)[O-])cc1	89.7% (inactive)
O=S(=O)(c1ccc(NC(=S)NCc2cccnc2)cc1)N1CCCCC1	70.7% (inactive)
O=S1(=O)c2ccccc2Oc2ccccc21	93.9% (inactive)
C/C(=N\N=C(/C)c1cccc([N+](=O)[O-])c1)c1cccc([N+](=O)[O-])c1	92.8% (inactive)
OC(CBr)CCBr (centres undefined)	103% (inactive)
CC(=O)NC(CCc1ccc(Cl)c(Cl)c1)c1cccc(O)c(=O)c1 (centres undefined)	-20.9% (active)
CCCCCCCCCCCCCCCCCC(=O)NCCNC(=O)CCCCCCCCCCCCCCCCC	49% (inactive)
COC1CC(OC(=O)c2ccc([N+](=O)[O-])cc2)C(COC(=O)c2ccc([N+](=O)[O-])cc2)O1 (centres undefined)	95.6% (inactive)
CC(=O)NC(O)C(Cl)Cl (centres undefined)	92.8% (inactive)
CC(=O)c1cccc(O)c1	90.5% (inactive)
C1C[S+]2CC[S+]1CC2	106% (inactive)
COC1OC(C(COC(C)=O)OC(C)=O)C(OC(C)=O)C(OC(C)=O)C1OC(C)=O (centres undefined)	83.8% (inactive)
Cn1/c(=N\N=C\c2ccccc2OCCO)sc2ccccc21	57.2% (inactive)
CC(C)(N)CO[C@H]1C[C@H]2CC[C@@]1(C)C2(C)C	91.8% (inactive)
CCCC(=O)CC(=O)c1ccccc1	90.8% (inactive)
Cc1onc(-c2ccccc2Cl)c1C(=O)Cl	91.2% (inactive)
COC1OC(C(O)C(O)CO)C(O)C(O)C1O (centres undefined)	97.1% (inactive)
Cc1cc(=O)n(Nc2ccccc2)c(O)c1C#N	62% (inactive)
ClCC(Cl)C1CCC(Cl)C(Cl)C1 (centres undefined)	86.3% (inactive)

SMILES	growth
C=CCC(O)C=C (centres undefined)	83.1% (inactive)
CCOC(=O)c1ccc(Nc2sc(C(=O)c3ccc(Br)cc3)c(N)c2C#N)cc1	25.6% (inactive)
CNc1ccccc1C(=O)N/N=C/C=C/c1ccccc1	43.8% (inactive)
CC(C)=CCC[C@@H](C)[C@H]1CC[C@@]2(C)C3=C(CC[C@]12C)[C@@]1(C)CC[C@H](O)C(C)(C)[C@@H]1CC3	111% (inactive)
Cc1[nH]nc(C(N)=O)c1[N+](=O)[O-]	96.8% (inactive)
CC(O)C(F)(F)C(F)(F)C(F)(F)F (centres undefined)	95.3% (inactive)
CC1(C)CCC(C)(C)NC(=S)N1	88.2% (inactive)
CCOC(=O)CNC	107% (inactive)
CCCCNc1ccc(-c2ccc(NCCCC)cc2)cc1	58.8% (inactive)
O=S(=O)(O)c1ccc(O)c(C2CCCCC2)c1	91% (inactive)
C1=NCCc2ccccc21	84.3% (inactive)
C=CC1=NC(C)(C)CC(C)O1 (centres undefined)	111% (inactive)
Cc1ccc(NC(=S)N2CCOCC2)cc1C	66.3% (inactive)
COC(=O)c1cccc([N+](=O)[O-])c1	98.2% (inactive)
CCN(CC)CCN1CNC(=S)NC1	83.7% (inactive)
COc1cc2c(c(OC)c1OC)-c1ccc(SC)c(=O)cc1[C@@H](NC1OC(CO)C(O)C(O)C1O)CC2 (some centres undefined)	34.4% (inactive)
CCOC(C=O)OCC	94.4% (inactive)
CCOC(=O)CSCCC#N	98.8% (inactive)

tested on: TK-10 renal; test: as above; settings: 10 µM unless noted

SMILES	growth
CCN(C(C)=O)c1ccc([N+](=O)[O-])cc1	93% (inactive)
O=S(=O)(c1ccc(NC(=S)NCc2cccnc2)cc1)N1CCCCC1	112% (inactive)
O=S1(=O)c2ccccc2Oc2ccccc21	101% (inactive)
C/C(=N\N=C(/C)c1cccc([N+](=O)[O-])c1)c1cccc([N+](=O)[O-])c1	90.8% (inactive)
OC(CBr)CCBr (centres undefined)	131% (inactive)
CC(=O)NC(CCc1ccc(Cl)c(Cl)c1)c1cccc(O)c(=O)c1 (centres undefined)	25.8% (inactive)
CCCCCCCCCCCCCCCCCC(=O)NCCNC(=O)CCCCCCCCCCCCCCCCC	106% (inactive)
COC1CC(OC(=O)c2ccc([N+](=O)[O-])cc2)C(COC(=O)c2ccc([N+](=O)[O-])cc2)O1 (centres undefined)	124% (inactive)
CC(=O)NC(O)C(Cl)Cl (centres undefined)	97.3% (inactive)
CC(=O)c1cccc(O)c1	90% (inactive)
C1C[S+]2CC[S+]1CC2	97.9% (inactive)
COC1OC(C(COC(C)=O)OC(C)=O)C(OC(C)=O)C(OC(C)=O)C1OC(C)=O (centres undefined)	107% (inactive)
Cn1/c(=N\N=C\c2ccccc2OCCO)sc2ccccc21	109% (inactive)
CC(C)(N)CO[C@H]1C[C@H]2CC[C@@]1(C)C2(C)C	105% (inactive)
CCCC(=O)CC(=O)c1ccccc1	94.8% (inactive)
Cc1onc(-c2ccccc2Cl)c1C(=O)Cl	110% (inactive)
COC1OC(C(O)C(O)CO)C(O)C(O)C1O (centres undefined)	107% (inactive)
Cc1cc(=O)n(Nc2ccccc2)c(O)c1C#N	104% (inactive)
ClCC(Cl)C1CCC(Cl)C(Cl)C1 (centres undefined)	100% (inactive)

SMILES	growth
C=CCC(O)C=C (centres undefined)	96.2% (inactive)
CCOC(=O)c1ccc(Nc2sc(C(=O)c3ccc(Br)cc3)c(N)c2C#N)cc1	42.4% (inactive)
CNc1ccccc1C(=O)N/N=C/C=C/c1ccccc1	31.1% (inactive)
CC(C)=CCC[C@@H](C)[C@H]1CC[C@@]2(C)C3=C(CC[C@]12C)[C@@]1(C)CC[C@H](O)C(C)(C)[C@@H]1CC3	112% (inactive)
Cc1[nH]nc(C(N)=O)c1[N+](=O)[O-]	106% (inactive)
CC(O)C(F)(F)C(F)(F)C(F)(F)F (centres undefined)	102% (inactive)
CC1(C)CCC(C)(C)NC(=S)N1	98% (inactive)
CCOC(=O)CNC	126% (inactive)
CCCCNc1ccc(-c2ccc(NCCCC)cc2)cc1	92% (inactive)
O=S(=O)(O)c1ccc(O)c(C2CCCCC2)c1	95% (inactive)
C1=NCCc2ccccc21	119% (inactive)
C=CC1=NC(C)(C)CC(C)O1 (centres undefined)	106% (inactive)
Cc1ccc(NC(=S)N2CCOCC2)cc1C	103% (inactive)
COC(=O)c1cccc([N+](=O)[O-])c1	101% (inactive)
CCN(CC)CCN1CNC(=S)NC1	103% (inactive)
COc1cc2c(c(OC)c1OC)-c1ccc(SC)c(=O)cc1[C@@H](NC1OC(CO)C(O)C(O)C1O)CC2 (some centres undefined)	42.1% (inactive)
CCOC(C=O)OCC	93.1% (inactive)
CCOC(=O)CSCCC#N	101% (inactive)
